In test [1] the target is ATP-dependent 6-phosphofructokinase (Trypanosoma brucei brucei) (UniProt O15648). In words: qHTS Assay to Find Inhibitors of T. brucei phosphofructokinase: hit validation (AID 492961).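 Note: luminescence reports ADP formed as PFK phosphorylates fructose-6-phosphate with ATP.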 The gist of the method: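 Inhibition of parasite PFK is measured as reduced ADP formation, quantified via luciferase after ATP depletion. Assay used 0.1 mM ATP, 0.5 mM F6P, 1.25 nM enzyme, 45 min incubation.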

Test [2] addresses Ubiquitin carboxyl-terminal hydrolase 1 (Homo sapiens) (UniProt O94782). In words: Inhibitors of USP1/UAF1: Pilot qHTS (AID 504865).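 Note: rhodamine fluorescence freed from ubiquitin-rhodamine substrate followed over time; top concentration of the series differs between compounds; nearly all actives have a fitted effect of over 35% in size.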 The gist of the method: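 USP1/UAF1 complex (1nM) preincubated with compound 15 min at room temperature, then Ub-Rho substrate (150nM final) added. Fluorescence read kinetically at 480/540 nm, 6 reads every 60 seconds. Buffer: 50mM HEPES pH 7.8, 0.5mM EDTA, 0.1 mg/ml BSA, 1mM TCEP, 0.01% Tween-20.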
(In qHTS, concentration-response curves come from the screen itself.)

The next test concerns 3D7. Nature of the test: qHTS profiling for inhibitors of Plasmodium falciparum proliferation (AID 504749). Note: nearly all actives have a fitted effect of over 60% in size. Note: potency is the fitted concentration of half-maximal effect. The following applies: P. falciparum in erythrocytes, SYBR Green DNA, 72 h; series mostly up to 28.7 µM. The gist of the method:
(§1)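 SYBR Green fluorescence (ex 485 nm, em 535 nm) reports parasite DNA after 72 h compound exposure of infected red cells at 0.3% parasitemia, 2.5% hematocrit; signal normalized to 0.29 uM artemisinin and vehicle wells.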

The next test relates to C2A. The description is as above. The following applies: P. falciparum in erythrocytes, SYBR Green DNA, 72 h; series mostly up to 28.7 µM. The gist of the method:
as §1

The next test concerns CP185. Described as above. The following applies: P. falciparum in erythrocytes, SYBR Green DNA, 72 h; series mostly up to 28.7 µM. The gist of the method:
as §1

The test system of another test is CP217. Described as above. The following applies: P. falciparum in erythrocytes, SYBR Green DNA, 72 h; series mostly up to 28.7 µM. The gist of the method: as §1
The subject of the next test is CP237. The description is as above. The following applies: P. falciparum in erythrocytes, SYBR Green DNA, 72 h; series mostly up to 28.7 µM. The gist of the method: as §1
A further test relates to CP250. The description is as above. The following applies: P. falciparum in erythrocytes, SYBR Green DNA, 72 h; series mostly up to 28.7 µM. The gist of the method:
as §1

The subject of a further test is CP260. The description is as above. The following applies: P. falciparum in erythrocytes, SYBR Green DNA, 72 h; series mostly up to 28.7 µM. The gist of the method:
as §1

For another test, the system named is CP291. Described as above. The following applies: P. falciparum in erythrocytes, SYBR Green DNA, 72 h; series mostly up to 28.7 µM. The gist of the method:
as §1

A further test deals with DFO2036. The description is as above. The following applies: P. falciparum in erythrocytes, SYBR Green DNA, 72 h; series mostly up to 28.7 µM. The gist of the method: as §1
The subject of another test is Dd2. The test is described as above. The following applies: P. falciparum in erythrocytes, SYBR Green DNA, 72 h; series mostly up to 28.7 µM. The gist of the method:
as §1

A further test deals with ECU. The description is as above. The following applies: P. falciparum in erythrocytes, SYBR Green DNA, 72 h; series mostly up to 28.7 µM. The gist of the method:
as §1

The subject of a further test is ICS. Described as above. The following applies: P. falciparum in erythrocytes, SYBR Green DNA, 72 h; series mostly up to 28.7 µM. The gist of the method: as §1
A further test deals with JCK. The description is as above. The following applies: P. falciparum in erythrocytes, SYBR Green DNA, 72 h; series mostly up to 28.7 µM. The gist of the method: as §1
Another test deals with N140. Described as above. The following applies: P. falciparum in erythrocytes, SYBR Green DNA, 72 h; series mostly up to 28.7 µM. The gist of the method: as §1
The next test relates to P93_24. The test is described as above. The following applies: P. falciparum in erythrocytes, SYBR Green DNA, 72 h; series mostly up to 28.7 µM. The gist of the method: as §1
The test system of a further test is P94_40. The description is as above. The following applies: P. falciparum in erythrocytes, SYBR Green DNA, 72 h; series mostly up to 28.7 µM. The gist of the method: as §1
In the next test the test system is SC27B. The description is as above. The following applies: P. falciparum in erythrocytes, SYBR Green DNA, 72 h; series mostly up to 28.7 µM. The gist of the method: as §1
Another test deals with TAB109. Described as above. The following applies: P. falciparum in erythrocytes, SYBR Green DNA, 72 h; series mostly up to 28.7 µM. The gist of the method: as §1

Results filed as inconclusive are left out. Activity calls are given as the source filed them. Calls come from the whole dose curve; as a rule, active = well fitted curve in the direction sought with a large enough effect; inconclusive = small, poorly fitted or top-dose-only effect, or another doubt; inactive = no such curve, though single readings can be large; an effect the other way counts as inactive or inconclusive.

Chain of Ubiquitin carboxyl-terminal hydrolase 1 (Homo sapiens) (O94782 whole entry, looked up): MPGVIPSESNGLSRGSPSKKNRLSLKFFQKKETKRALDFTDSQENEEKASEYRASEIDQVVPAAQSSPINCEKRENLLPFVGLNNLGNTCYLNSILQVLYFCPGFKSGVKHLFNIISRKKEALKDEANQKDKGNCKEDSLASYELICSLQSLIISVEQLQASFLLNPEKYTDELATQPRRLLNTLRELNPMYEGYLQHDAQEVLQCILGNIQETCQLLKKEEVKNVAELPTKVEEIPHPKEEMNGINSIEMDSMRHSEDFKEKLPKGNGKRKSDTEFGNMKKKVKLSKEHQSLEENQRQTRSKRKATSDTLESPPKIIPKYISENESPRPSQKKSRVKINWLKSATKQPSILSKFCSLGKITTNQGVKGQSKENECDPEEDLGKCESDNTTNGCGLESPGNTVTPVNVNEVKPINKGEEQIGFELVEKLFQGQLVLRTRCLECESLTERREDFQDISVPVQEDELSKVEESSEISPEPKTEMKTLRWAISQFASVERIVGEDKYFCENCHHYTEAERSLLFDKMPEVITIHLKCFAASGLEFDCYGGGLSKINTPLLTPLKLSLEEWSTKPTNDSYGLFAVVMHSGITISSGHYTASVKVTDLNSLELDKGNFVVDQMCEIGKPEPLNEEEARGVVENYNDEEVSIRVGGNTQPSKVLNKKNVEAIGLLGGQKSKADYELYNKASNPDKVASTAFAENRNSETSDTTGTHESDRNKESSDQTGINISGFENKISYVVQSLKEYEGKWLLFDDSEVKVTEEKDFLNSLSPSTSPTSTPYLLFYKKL
Chain of ATP-dependent 6-phosphofructokinase (Trypanosoma brucei brucei) (O15648 whole entry, looked up): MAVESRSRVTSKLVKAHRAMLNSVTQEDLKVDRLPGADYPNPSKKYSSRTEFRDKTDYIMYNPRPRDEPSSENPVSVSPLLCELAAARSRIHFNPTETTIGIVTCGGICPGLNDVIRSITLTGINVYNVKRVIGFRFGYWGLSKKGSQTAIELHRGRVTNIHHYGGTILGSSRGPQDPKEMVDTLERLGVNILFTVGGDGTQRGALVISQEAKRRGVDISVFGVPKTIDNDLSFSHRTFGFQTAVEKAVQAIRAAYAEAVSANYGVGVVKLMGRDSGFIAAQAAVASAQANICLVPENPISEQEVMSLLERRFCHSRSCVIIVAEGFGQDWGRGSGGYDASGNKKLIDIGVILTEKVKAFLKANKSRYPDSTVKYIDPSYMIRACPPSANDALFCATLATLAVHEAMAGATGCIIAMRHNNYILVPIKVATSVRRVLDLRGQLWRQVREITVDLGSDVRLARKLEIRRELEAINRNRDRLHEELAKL

Regarding `CO[C@@H]1[C@@H](OC2OC(C)C(OC3CC(C)(O)C(OC(=O)CC(C)C)C(C)O3)C(N(C)C)C2O)[C@@H](CC=O)C[C@@H](C)C(=O)/C=C\C2O[C@H]2C[C@@H](C)OC(=O)C[C@H]1OC(C)=O` (stereo partly drawn), the call in test [1] was inactive. The Potency entry (in test [2]; with JCK) was “inactive” each time. In addition, the Potency with 3D7 was 11.2 µM (active); with C2A it was 10 µM (active); in the test with CP185 it was 7.94 µM (active); with CP217, 10 µM (active); in the test with CP237, 10 µM (active); with CP250 it was 10 µM (active). In addition, the Potency in the test on CP260 was 7.94 µM (active); in the test on CP291 it was 6.75 µM (active); with DFO2036, 10 µM (active); with Dd2, 0.891 µM (active); in the test with ECU, 8.91 µM (active); with ICS, 5.01 µM (active). For the same compound, the Potency in the test on N140 was 8.91 µM (active); with P93_24 it was 8.91 µM (active); with P94_40, 8.91 µM (active); in the test with SC27B, 10 µM (active); in the test on TAB109, 3.98 µM (active).
Consider `CC(C)=CCCC(C)CCO` (stereo not drawn), for which the Potency result in test [2] was “inactive”.
For the compound `NC1=NC(S)C2N=CN=C2N1` (stereo not drawn), the compound was called inactive in test [1]. Moreover, the Potency result (in [2]; with 3D7; in the test with C2A; in the test on CP185; with CP217; in the test on CP237) was “inactive” throughout. The Potency entry with CP250, in the test on CP260, in the test on CP291, in the test with DFO2036, in the test with Dd2 and with ECU was “inactive” each time. The Potency result in the test with ICS, in the test on JCK, in the test on N140, in the test on P93_24, with P94_40 and in the test on SC27B was “inactive” throughout. Further, the Potency result in the test on TAB109 is “inactive”.
Turning to `C/C=C\c1ccc(OC)cc1`, the call in test [1] was inactive. Besides, the Potency result (in [2]; in the test with 3D7; in the test with C2A; in the test on CP185; in the test on CP217; in the test on CP237) was “inactive” in each case. The Potency entry in the test with CP250, in the test on CP260, with CP291, in the test on DFO2036, in the test with Dd2 and in the test on ECU was “inactive” each time. Also, the Potency entry in the test on ICS, with JCK, in the test with N140, with P93_24, in the test with P94_40 and with SC27B was “inactive” in each case. Besides, the Potency entry with TAB109 is “inactive”.
Regarding `CN(C)CCCCCCN(C)C`, in [1], the compound was classed as inactive. Further, the Potency entry (in test [2]; in the test on 3D7; with C2A; with CP185; with CP217; with CP237) was “inactive” in each case. The Potency entry with CP250, in the test with CP260, with CP291, in the test on DFO2036, in the test on Dd2 and in the test on ECU was “inactive” throughout. The Potency entry with ICS, with JCK, in the test on N140, in the test with P93_24, in the test with P94_40 and in the test with SC27B was “inactive” in each case. In addition, the Potency entry in the test with TAB109 is “inactive”.
For the compound `S=C1NC=NC2N=CNC12` (stereo not drawn), the outcome in [1] was inactive. Also, the Potency entry (in [2]; with 3D7; in the test on C2A; in the test with CP185; with CP217; in the test on CP237) was “inactive” each time. Besides, the Potency result with CP250, in the test on CP260, in the test on DFO2036, with Dd2, in the test on ECU and in the test with ICS was “inactive” in each case. Also, the Potency entry in the test on JCK, with N140, in the test with P93_24, in the test on P94_40, with SC27B and in the test on TAB109 was “inactive” each time.
Consider `CO/N=C(/C(=O)N[C@@H]1C(=O)N2C(C(=O)O)=CCS[C@H]12)c1csc(N)n1`, for which the Potency entry with 3D7, with C2A, in the test with CP185, with CP217, in the test with CP237 and in the test on CP250 was “inactive” in each case. The Potency result in the test on CP260, with CP291, in the test on DFO2036, in the test with Dd2, in the test on ECU and in the test on ICS was “inactive” in each case. For the same compound, the Potency result in the test on JCK, in the test on N140, with P93_24, in the test with P94_40, in the test on SC27B and with TAB109 was “inactive” each time.

Source of the values: PubChem BioAssay (NCATS).
